SMILES strings stand for the structures. The source made the active and inactive calls. Rule for the calls: active = hit-call score of the fitted dose curve at least 0.9, where 1 is the maximum; inactive = score below 0.9.

This note sets out measurements from PubChem BioAssay (EPA / NIEHS).

Sequence of Estrogen receptor (Homo sapiens) (P03372 whole entry, looked up): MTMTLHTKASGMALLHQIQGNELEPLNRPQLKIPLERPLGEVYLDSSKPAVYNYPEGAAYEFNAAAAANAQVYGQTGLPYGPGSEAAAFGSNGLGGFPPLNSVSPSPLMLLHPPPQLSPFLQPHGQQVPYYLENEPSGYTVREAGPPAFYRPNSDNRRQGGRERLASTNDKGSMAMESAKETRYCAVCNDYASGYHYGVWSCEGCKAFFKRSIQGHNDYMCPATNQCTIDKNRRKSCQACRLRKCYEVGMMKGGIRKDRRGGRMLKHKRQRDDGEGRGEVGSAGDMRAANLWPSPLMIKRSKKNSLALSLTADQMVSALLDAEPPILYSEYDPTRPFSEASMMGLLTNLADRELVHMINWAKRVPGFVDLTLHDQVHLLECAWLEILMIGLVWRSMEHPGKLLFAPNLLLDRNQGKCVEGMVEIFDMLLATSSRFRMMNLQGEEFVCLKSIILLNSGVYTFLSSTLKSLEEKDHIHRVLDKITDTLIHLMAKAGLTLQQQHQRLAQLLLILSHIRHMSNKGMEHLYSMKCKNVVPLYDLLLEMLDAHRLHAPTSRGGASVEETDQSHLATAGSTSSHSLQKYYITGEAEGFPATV

The experiment has as its target Estrogen receptor (Homo sapiens) (UniProt P03372). The experiment is described as follows: OT_ERa_GFPERaERE_0480: Odyssey Thera (OT) 8-hour HeLa Transcription Induction Assay for Estrogen Receptor (AID 2283381). The method, then: OT_ERa_GFPERaERE_0480 is a cell-based, single-readout assay that uses HeLa, a human cervix cell line, with measurements taken at 8 hours after chemical dosing in a 384-well plate.OT_ERa_GFPERaERE_0480 is one of one assay component(s) measured or calculated from the OT_ERa_GFPERaERE_0480 assay. It is designed to make measurements of fluorescent protein induction, a form of inducible reporter, as detected with optical microscopy: fluorescence microscopy signals by Microscopy technology.Data from the assay component OT_ERa_GFPERaERE_0480 was analyzed into 1 assay endpoint. This assay endpoint, OT_ERa_EREGFP_0480, was analyzed in the positive analysis fitting direction relative to DMSO as the negative control and baseline of activity. Using a type of inducible reporter, measures of receptor for gain-of-signal activity can be used to understand the reporter gene at the pathway-level as they relate to the gene ESR1. Furthermore, this assay endpoint can be referred to as a primary readout, because the performed assay has only produced 1 assay endpoint. To generalize the intended target to other relatable targets, this assay endpoint is annotated to the nuclear receptor intended target family, where the subfamily is steroidal.
All assay endpoints are quantified using high content image analysis algorithms.
In the case of `O=Cc1ccccc1O`, the compound was called inactive.

As to `C=CCCCCCCCCC(=O)OCC`, the result was inactive. Turning to `CCNC(=S)NCC`, the compound was classed as inactive. The same measure, in the same setting: in the case of `c1ccc(Cc2ccccc2)cc1` it was “inactive”; in that of `CCCO`, “inactive”. On the same count and under the same terms, for `CCCCCC1C(=O)CCC1CC(=O)OC` (stereo not given) the value was “inactive”; for `c1coc(CNc2ncnc3nc[nH]c23)c1`, “inactive”.

Take `COC(=O)c1ccc(C(=O)OC)cc1`: the result was inactive. Regarding `CC(=O)c1ccc(O)cc1`, the compound was classed as inactive.

For `CCCO[Si](OCCC)(OCCC)OCCC`, the compound was called inactive. Still for that read-out and setting: for `CCC(C)(C)C1CCC(OC)CC1` (stereo not given) the value was “inactive”; for `OCC=Cc1ccccc1`, “inactive”; for `CCC(=O)OC(C)(C)C1CC=C(C)CC1` (stereo not given), “inactive”.

As to `NC(N)=S`, the outcome was inactive. Turning to `CCCCCCCCCCO[C@@H]1O[C@H](CO)[C@@H](O)[C@H](O)[C@H]1O`, the result was inactive.

Regarding `C=C(C)C(=O)OCCC(C)OC(=O)C(=C)C` (stereo not given), the outcome was inactive.

Take `CN(C)C`: the compound was called inactive. With `CC(O)CNCC(C)O` (stereo not given), the AC50 was 29.8 µM (active). As to `CCCCCCCCCCCCS`, the compound was classed as inactive. The same measure, in the same setting: for `CC(C)N(c1ccccc1)C(C)C` the value was “inactive”; for `CCCc1ccc(O)cc1`, “inactive”; for `CC(=O)OC/C=C(C)/C=C/C=C(C)/C=C/C1=C(C)CCCC1(C)C`, “inactive”. Same read-out and setting: for `CC1COC(=O)O1` (stereo not given) the value was “inactive”. Consider `COc1ccc2[nH]cc(CCNC(C)=O)c2c1`, for which the result was inactive. The same measure, in the same setting: for `COc1ccc(OC)cc1` the value was “inactive”; for `O=C(O)CS`, “inactive”. Same read-out and setting: for `CCCCCCCCCO` the value was “inactive”; for `CC(=O)Nc1cc(S(=O)(=O)O)cc2cc(S(=O)(=O)O)c(N=Nc3ccccc3)c(O)c12`, “inactive”; for `CCCCOCCOCCO`, “inactive”.

On to `CC(=O)C1C(=O)C=C(C)OC1=O` (stereo not given), for which the call was inactive.

For the compound `CCCc1ccc(N)cc1`, the result was inactive.

Take `CCCCCCCCCOS(=O)(=O)O`: the compound was classed as inactive. On the same count and under the same terms, in the case of `Cc1cccc(O)c1` it was “inactive”; in that of `CC(=O)N(C)C`, “inactive”. Still for that read-out and setting: in the case of `CCCC1CCC(=O)CC1` it was “inactive”.

For the compound `CN1CCc2cccc3c2[C@H]1Cc1ccc(O)c(O)c1-3`, the result was inactive.

In the case of `COc1ccccc1O`, the outcome was inactive.

As for `CC(C)(C)c1ccc(S)cc1`, the outcome was inactive. On the same count and under the same terms, in the case of `CC(C)(C)C1CCC(O)CC1` (stereo not given) it was “inactive”; in that of `CCC(C)COC(=O)CC(C)C` (stereo not given), “inactive”.

A word on the AC50: it is the concentration at which the activity in the assay is half-maximal.
